A selection: hits, their analogues and other compounds. The true share with any hit is near 1.2%.
RGS4-Gao reg: human RGS4-Galphao interaction regulation | Multiplexed bead flow cytometry, RGS4-Galphao binding; actives lie on both sides | binding response (% of control), % at 10 µM | 0.33% of 220,000 active | AID 1415; in the data active means binding response below about 49% or above about 150%; inactive means in between;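 further: fluorescent Galphao activated with aluminum fluoride binding bead-coupled RGS4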
Target sequence (P09471 whole entry, looked up): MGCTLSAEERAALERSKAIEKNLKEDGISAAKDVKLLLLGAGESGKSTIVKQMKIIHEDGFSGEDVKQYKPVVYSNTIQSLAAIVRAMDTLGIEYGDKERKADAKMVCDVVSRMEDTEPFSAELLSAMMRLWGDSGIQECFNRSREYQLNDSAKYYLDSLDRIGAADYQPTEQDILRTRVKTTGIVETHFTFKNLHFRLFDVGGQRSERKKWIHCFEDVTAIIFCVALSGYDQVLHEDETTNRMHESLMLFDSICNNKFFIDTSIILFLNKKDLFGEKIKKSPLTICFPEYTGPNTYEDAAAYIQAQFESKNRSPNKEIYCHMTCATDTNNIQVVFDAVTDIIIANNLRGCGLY
RGS16-Gao HTS: RGS16-Galphao interaction regulator (human). 0.38% of 220,000 active. O15492+P09471. bead-based flow cytometry RGS16-Galphao binding, fluorescence; actives lie on both sides. binding response (% of control), % at 10 µM. AID 1441;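 further: Galphao activated by GDP with aluminum fluoride before binding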
Target sequence (O15492 whole entry, looked up): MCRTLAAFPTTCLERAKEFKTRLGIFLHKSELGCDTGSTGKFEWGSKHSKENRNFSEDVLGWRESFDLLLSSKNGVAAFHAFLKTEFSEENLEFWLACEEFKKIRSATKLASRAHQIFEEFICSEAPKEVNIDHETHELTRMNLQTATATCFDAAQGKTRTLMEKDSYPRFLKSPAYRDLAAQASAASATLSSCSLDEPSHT
Target sequence (P09471 whole entry, looked up): as the sequence (P09471 whole entry, looked up) above
GSH fluor: compound fluoresces at 488/530 nm on GSH beads. GSH beads flow cytometry, compound fluorescence 488/530 nm; active compounds read high. fluorescence (KMESF) at 10 µM. 0.25% of 190,000 active. AID 1776; in the data active means fluorescence above about 89;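 further: glutathione beads carrying GST-tagged Bcl family fusion proteins plus one bare bead set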
Avidin fluor: avidin bead compound fluorescence profile; 0.38% of 220,000 active; Avidin beads, compound fluorescence 488/530 nm, flow cytometry; active compounds read high; fluorescence (KMESF) at 10 µM; in the data active means fluorescence above about 47
RGS7-Gao reg: modulates binding of RGS7 to human Galphao | P09471 | Multiplexed bead flow cytometry; actives lie on both sides | binding response (% of control), % at 10 µM | 0.35% of 220,000 active; in the data active means binding response below about 49% or above about 150%; inconclusive means no clear call, values can overlap the other calls; inactive means in between;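 further: fluorescent Galphao held in activated GDP-AlF4 state binding bead-coupled RGS7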
RGS8-Gao reg: modulates binding of RGS8 to human Galphao; P09471; multiplexed bead flow cytometry; actives lie on both sides; response (percent of control binding), % at 10 µM; 0.34% of 220,000 active; AID 1423; in the data active means response below about 60% or above about 140%; inactive means in between;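 further: Galphao activated as the GDP aluminium fluoride complex binding bead-coupled RGS8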
RGS4-Gao HTS: RGS4-Galphao interaction regulator (human); shares compounds with RGS16-Gao HTS; multiplexed bead flow cytometry, RGS–Galpha-o binding; RGS4–Galpha-o binding response, % at 10 µM; 99% of 1,600 active;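 further: fluorescently labeled Galpha-o bound to GDP with aluminium fluoride binding biotinylated RGS beads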
Biotin-avidin: counter-screen: compounds disrupting biotin binding to avidin beads; inhibition, % at 10 µM; AID 1783; 1,700 tested, under 10 active; streptavidin beads, fluorescein-biotin binding, flow cytometry; shares compounds with RGS16-Gao HTS;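 active means inhibition above 50%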;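 further: median green fluorescence of gated singlet beads compared with DMSO control wells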
RGS8-Gao single: RGS8-Galphao interaction regulation, single point confirmation | shares compounds with RGS16-Gao HTS | bead-based flow cytometry RGS8-Galphao binding, fluorescence; actives lie on both sides | binding response (% of control), % at 10 µM | 3% of 1,700 active; in the data active means binding response below about 72% or above about 130%; inactive means in between;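 further: Galphao activated as GDP AlF4 complex before binding bead RGS8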
RGS7-Gao confirm: RGS7-Galphao interaction regulation, single point confirmation. 7.8% of 1,700 active. shares compounds with RGS16-Gao HTS. response (percent of control binding), % at 10 µM. bead-based flow cytometry RGS7-Galphao binding; actives lie on both sides; in the data active means response below about 75% or above about 130%; inactive means in between;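 further: fluorescent Galphao activated with GDP and aluminum fluoride binding bead-coupled RGS7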
RGS16-Gao single: confirmation of regulators of human RGS16-Galphao interaction; shares compounds with RGS16-Gao HTS; response (% of control binding), % at 10 µM; bead-based flow cytometry, RGS16-Galphao binding; actives lie on both sides; 4% of 1,700 active; in the data active means response below about 74% or above about 130%; inactive means in between;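 further: Galphao activated as the GDP aluminium fluoride complex binding bead-coupled RGS16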
RGS4-Gao single: confirmation of regulators of human RGS4-Galphao interaction; shares compounds with RGS16-Gao HTS; RGS4-Galphao binding, multiplexed bead flow cytometry; actives lie on both sides; binding response (% of control), % at 10 µM; AID 1840; 4% of 1,700 active; in the data active means binding response below about 74% or above about 130%; inactive means in between
RGS19-Gao conf: confirmation of regulators of human RGS19-Galphao interaction | shares compounds with RGS16-Gao HTS | bead-based flow cytometry RGS19-Galphao binding; actives lie on both sides | response (percent of control binding), % at 10 µM | 5% of 1,700 active | AID 1841; in the data active means response below about 50% or above about 160%; inactive means in between
Numbers stand for hits; . = inactive; ? = inconclusive; / = not tested or not shown; + = active, no number; [ ] = remark or other dose. Unless noted, how the calls were made is not given here.

SMILES	RGS4-Gao reg	RGS16-Gao HTS	GSH fluor	Avidin fluor	RGS7-Gao reg	RGS8-Gao reg	Biotin-avidin	RGS8-Gao single	RGS7-Gao confirm	RGS16-Gao single	RGS4-Gao single	RGS19-Gao conf	others
O=C1/C(=C\c2ccc(O)c(O)c2)C(c2ccccc2)=NN1c1ccccc1	.	.	.	.	.	.	/	/	/	/	/	/
CCOC(=O)c1ccccc1NC(=O)Cn1cnc2c(nnn2-c2ccc(C)cc2)c1=O	.	.	.	.	.	.	/	/	/	/	/	/
COc1cccc(CN2CCC(C(=O)N3CCC(C)CC3)CC2)c1	.	.	.	.	.	.	/	/	/	/	/	/
COc1cc(C(=O)N/N=C/c2ccccn2)cc(OC)c1OC	20	12	.	.	?	13	.	.	.	.	.	.
COc1cc(OC)c(OC)cc1NC(=O)CC1COc2ccccc2O1 (stereo not drawn)	.	.	.	.	.	.	/	/	/	/	/	/
COc1cccc(OC)c1OCCCN1CCOCC1	.	.	.	.	.	.	/	/	/	/	/	/
Cn1cccc1/C=C1\SC(=O)N(CC(=O)Nc2ccc(Cl)cc2)C1=O	.	.	.	/	.	.	/	/	/	/	/	/
CCOc1ccc(NC(=O)CC)cc1	.	.	.	.	?	.	/	/	/	/	/	/
COCCCn1c(SCC(=O)NCc2ccccc2)nc2ccccc2c1=O	.	.	.	.	.	.	/	/	/	/	/	/
Cc1ccc(Cl)cc1N(CC(=O)NC1CCCCC1)S(C)(=O)=O	180.2[activator]	.	.	.	197.2[activator]	246.7[activator]	.	.	.	.	.	.
COC(=O)CC1C(=O)NCCN1C(=O)Nc1ccc(Cl)c(Cl)c1 (stereo not drawn)	.	/	.	.	/	/	.	.	.	.	.	.
O=C(Cc1ccc(Br)cc1)N(Cc1ccccc1)c1ccccn1	.	.	.	59	151.0[activator]	.	.	.	.	.	.	.	RGS4-Gao HTS=112.3
CCc1c(C(=O)Nc2ccccc2)c(C)[nH]c(=S)c1C#N	.	-59.5	.	.	.	.	.	.	129.6[activator]	.	.	.	RGS4-Gao HTS=99.4
Cc1c(Br)c(=O)oc2c(Br)c(O)c(O)cc12	.	16.4	.	.	.	41.7	.	.	.	.	.	.	RGS4-Gao HTS=51.6
CCN1CCC2(CC1)Oc1c(OC)cccc1C1CC(c3cccnc3)=NN12 (stereo not drawn)	.	.	/	.	?	.	/	/	/	/	/	/
O=[N+]([O-])c1ccc(/C=N/Nc2nc(N3CCOCC3)nc(N3CCOCC3)n2)cc1	.	.	.	.	.	.	/	/	/	/	/	/
Cc1ccc(N2C(N)=C(C#N)C(c3cccs3)C3=C2CC(C)(C)CC3=O)cc1 (stereo not drawn)	197.0[activator]	197.2[activator]	.	.	.	.	.	.	.	.	.	.
CCN(CCNC(=O)CN(C)S(=O)(=O)c1cccc2nsnc12)c1ccccc1	.	.	.	.	.	.	/	/	/	/	/	/
N/C(=N/OC(=O)c1ccccc1Cl)c1ncc([N+](=O)[O-])s1	.	.	/	.	?	.	/	/	/	/	/	/
CC(C)C(=O)NC(=S)N(Cc1ccccc1)Cc1ccccc1	.	184.0[activator]	.	.	.	.	.	.	62.5	.	70.3	170.5[activator]	RGS4-Gao HTS=106.5
Fc1ccc(C(Nc2ccccn2)c2c[nH]c3ccccc23)cc1 (stereo not drawn)	.	.	.	.	.	140.5[activator]	.	.	.	.	.	.	RGS4-Gao HTS=124.5
CCCNC(=O)CN1C(=O)NC(CCSC)C1=O (stereo not drawn)	.	.	/	.	?	.	/	/	/	/	/	/
COc1ccc(NC(=O)NCCCN2CCN(c3ccccc3F)CC2)cc1	11.7	8.9	/	.	?	22.0	.	.	.	.	.	.
O=C(COc1ccc(S(=O)(=O)Nc2ccccc2)cc1)N1CCOCC1	.	.	.	.	.	.	/	/	/	/	/	/
O=C(COC(=O)c1cc(S(=O)(=O)N2CCc3ccccc3C2)ccc1Cl)NCc1ccco1	.	.	.	.	.	.	/	/	/	/	/	/
SMILES	RGS4-Gao reg	RGS16-Gao HTS	GSH fluor	Avidin fluor	RGS7-Gao reg	RGS8-Gao reg	Biotin-avidin	RGS8-Gao single	RGS7-Gao confirm	RGS16-Gao single	RGS4-Gao single	RGS19-Gao conf	others
CCNc1ccc(S(=O)(=O)N(C)C)cc1NCC(=O)Nc1ccc(F)c(Cl)c1	.	24.5	.	.	.	.	.	.	.	.	.	.	RGS4-Gao HTS=105.7
O=C(COc1ncnc2ccccc12)c1ccc(Cl)cc1	.	.	.	.	?	.	/	/	/	/	/	/
O=C(Cc1ccc(Br)cc1)OCC(=O)c1ccc2c(c1)OCCO2	47.1	.	.	.	41.6	53.5	.	.	.	.	.	.
N#C/C(=N\Nc1ccccc1F)c1nc(-c2ccccc2)cs1	.	.	.	.	.	.	/	/	/	/	/	/
CCc1nnc(NC(=O)Cc2ccc(Br)cc2)s1	.	.	.	.	?	.	/	/	/	/	/	/
Fc1cc(F)c(C2SCCN2C(=S)Nc2cccc(C(F)(F)F)c2)c(F)c1 (stereo not drawn)	.	.	/	.	?	.	/	/	/	/	/	/
CC1=CC(C)[C@H](/C=N/n2c(=O)[nH]c3c([nH]c4ccc(Br)cc43)c2=O)C(C)C1 (stereo partly drawn)	.	.	.	.	.	.	/	/	/	/	/	/
CCN1CC(CNCc2cn(-c3ccc(OC)cc3)nc2-c2ccccc2Cl)CC1=O (stereo not drawn)	48.2	.	.	.	38.9	56.8	.	.	.	.	.	.
CNC(=S)NCC(O)c1ccc([N+](=O)[O-])cc1 (stereo not drawn)	.	.	.	.	.	.	/	/	/	/	/	/
FC(F)(F)c1cnc(COc2cc(Cl)cc(Cl)c2)c(Cl)c1	.	.	/	.	?	.	/	/	/	/	/	/
CCOC(=O)c1c(C)n(CC)c2ccc(OC(=O)c3ccc([N+](=O)[O-])cc3)cc12	.	.	.	.	/	.	.	.	.	.	.	.
CSc1nc(N)nc(C2CC2)n1	.	.	/	.	?	.	.	.	.	.	.	.
CC(C)c1nc2sc(C(=O)O)c(N)c2c2c1CCCC2	.	.	/	.	?	.	/	/	/	/	/	/
Cc1noc(C)c1CSc1ncnc2sc3c(c12)CCCCC3	.	.	.	.	.	.	/	/	/	/	/	/
Nc1nnc(SCC(=O)OCC(=O)NC23CC4CC(CC(C4)C2)C3)s1	18.5	7.7	.	.	?	13.5	.	.	.	.	.	.
COC(=O)c1sccc1NC(=O)CC1C(=O)NCCN1C(=O)c1ccc(N(C)C)cc1 (stereo not drawn)	.	.	/	.	?	.	/	/	/	/	/	/

Assay outcomes as filed in PubChem BioAssay.
